Growth data for 36 compounds are collected here from PubChem BioAssay (NCI).

About 83,000 compounds went through this panel and 20% of them were active in at least one assay; those are over-represented in the sample as a whole.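 For each line, cells grew in 96-well plates with the test compound present at a single concentration for 48 hours.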 The source made the active and inactive calls. How the source made its calls: active means growth percent below 10; inactive means the rest.

The subject of this assay is HL-60(TB) leukemia. In words: NCI-60 one-dose screen, 48 h (100 = growth as untreated, 0 = no growth, -100 = all killed). Conditions: 10 µM unless noted.
As for `C#CCOc1ccccc1C(OC(=O)c1ccccc1)C(=O)NC(C)(C)C(C)(C)C` (stereo unspecified), the growth is 95.1% (inactive).

With `CC(=O)c1ccc(Nc2nc(SC(C)C)nc(-c3ccccc3)c2C#N)cc1`, the growth was 83.8% (inactive).

On to `NC(=O)c1c(NC(=O)c2cccc(OC(F)(F)F)c2)sc2c1CCC(=O)C2`, for which the growth was 60% (inactive).

As for `CC(=O)N1C(=S)NC(=O)C1CC(C)C` (stereo unspecified), the growth was 106% (inactive).

`C=C1C(=O)O[C@@H]2C[C@@H](C)[C@H](OC)CC(=O)[C@](C)(OC(C)=O)C[C@H](OC(=O)/C(C)=C\C)[C@@H]12`: the growth was 69.3% (inactive).

As for `O=S(=O)(NCCNc1nccc(-n2cnc3ccccc32)n1)c1ccc(Br)cc1`, the growth is 114% (inactive).

Regarding `Cn1cc(-c2nnc(N)nc2-c2c[nH]c3ccc(Br)cc23)c2cc(Br)ccc21`, the growth was 90.8% (inactive).

`COc1cc2cc(Oc3ccc(NC(=O)Nc4cc(C(F)(F)F)cc(C(F)(F)F)c4)cc3)c(C)nc2cc1OCCN(C)C`: the growth was 109% (inactive).

In the case of `CN(C)CCCOc1ccc(C(=C(c2ccccc2)C2CCCC2)c2ccc(OCCCN(C)C)cc2)cc1`, the growth was -57.1% (active).

As to `Cc1cc(-c2ccc(Cl)cc2)n(Cc2nnc(SCC(=O)Nc3ccc(S(N)(=O)=O)cc3)n2C2CCCCC2)n1`, the growth is 116% (inactive).

In the case of `O=c1c2ccccc2cc2n1CCN=C2c1ccccc1`, the growth was 97.8% (inactive).

Turning to `O=S(=O)(Nc1cccc2ccccc12)c1ccc(-c2cnc(C3CC3)o2)cc1`, the growth was -16.2% (active).

For `C#CCn1cc(/C=N/Nc2nc(-c3ccc(Br)cc3)cs2)c2ccccc21`, the growth was 107% (inactive).

For `CCOC(=O)c1ccccc1NC1=C(Cl)C(=O)c2nc(C)ccc2C1=O`, the growth was 70.9% (inactive).

Consider `COc1ccc(C2CC(c3ccc(Nc4nc(NCCO)nc(Nc5ccc(Cl)cc5)n4)cc3)=Nc3c(N)nc(N)nc3N2)cc1` (stereo unspecified), for which the growth was 36.6% (inactive).

For `NC(N)=Nc1ccc(Oc2cccc(NC(N)=Nc3ccc(Br)cc3)c2)cn1`, the growth is 64.8% (inactive).

Take `COC1=C(c2ccccc2)C(=O)C(OC)=C(c2ccccc2)C1=O`: the growth is 5.79% (active).

For `C=C(C=O)[C@@H]1CC[C@]2(C)[C@H](C(=O)C=C3[C@H]4C[C@](C)(C(=O)OC)CC[C@]4(C)CC[C@]32C)[C@@]1(C)CCC#N`, the growth was -27.3% (active).

On to `Cc1ccc(CSc2nc(-c3ccc(Cl)cc3)c(C#N)c(N3CCOCC3)n2)cc1`, for which the growth was 98.2% (inactive).

As for `COc1cc2nc(Cl)nc(Nc3cccc(C4=Nc5c(N)nc(N)nc5NC(c5ccc(Cl)cc5)C4)c3)c2cc1OC` (stereo unspecified), the growth was -30.3% (active).

As for `COc1cc(CNC(=O)Cc2ccccc2[N+](=O)[O-])ccc1OCC(=O)NO`, the growth is 118% (inactive).

For the compound `CC1=C(C)C(=O)C(Nc2cccc(C(F)(F)F)c2)=C(Cl)C1=O`, the growth is 38.5% (inactive).

Consider `O=C(Nc1cccc(Cl)c1)Nc1nc2ccc([N+](=O)[O-])cc2s1`, for which the growth was -40% (active).

In the case of `NC(N)=Nc1ccc(Oc2cccc(Oc3ccc(Cl)c(C(F)(F)F)c3)c2)cn1`, the growth was -69% (active).

Take `O=C(CSc1nccc(=O)[nH]1)Nc1ccc(-c2nc3ccccc3[nH]2)cc1`: the growth was 115% (inactive).

For `Cc1ccccc1N1CCN(C2=C(Cl)C(=O)c3ncccc3C2=O)CC1`, the growth was 4.21% (active).

Turning to `O=C(/C=C/c1cc(Cl)ccc1Cl)Nc1ncc(Cc2ccc(Cl)cc2)s1`, the growth is -7.21% (active).

For the compound `CCc1cc2c(cc1Cl)nc1c(=O)[nH]c(=O)nc-1n2CCOCC(C)C`, the growth was 51.2% (inactive).

Turning to `N#Cc1cccc(/C(N)=N/C(N)=N/c2nc3ccccc3s2)c1`, the growth was 4.28% (active).

Turning to `NS(=O)(=O)c1ccc(Nc2nc(Nc3ccccc3)nc(-n3nc(-c4ccccc4)cc3-c3ccccc3)n2)cc1`, the growth was 4.82% (active).

`O=c1c2ccccc2nc(COc2ccccc2)n1NS(=O)(=O)c1ccc(Cl)cc1`: the growth is 75.7% (inactive).

`CN1CCN(Cc2ccc(NC(=O)c3cncc(C#Cc4cnc5ccc(NCCO)nn45)c3)cc2C(F)(F)F)CC1`: the growth is -12.1% (active).

For the compound `CCOP(=O)(OCC)OC[C@]12CCC(C)(C)C[C@H]1C1=CC[C@@H]3[C@@]4(C)CC[C@H](OP(=O)(OCC)OCC)C(C)(C)[C@@H]4CC[C@@]3(C)[C@]1(C)CC2`, the growth is 8.99% (active).

Regarding `COc1ccc2c(c1)c(CC(=O)[Se]CC(=O)O)c(C)n2C(=O)c1ccc(Cl)cc1`, the growth is 53.7% (inactive).

With `C=CCOc1cccc(/C=C2\SC(=S)N(C3CC(=O)N(c4ccc(Br)cc4)C3=O)C2=O)c1` (stereo unspecified), the growth is 108% (inactive).

As to `CCN1C(=O)N(CC)C2SC(N/N=C/c3ccc(OC)cc3)=NC21` (stereo unspecified), the growth is -16.6% (active).
